Several values for one entry are separate records, joined by “and”; a condition that tells them apart may be missing. Equal values may be shown once. About 27,000 (9.3%) of roughly 290,000 compounds were called active. What follows is part of a selection rich in actives, with near analogues and random picks from the rest. A number with no mark means an inactive call. Cut-off read from the data, not from the text of the source: active = inhibition mostly above about 28% (no sharp cut-off); inactive = mostly below about 43%.
assay: A qHTS for Small Molecule Inhibitors of Shiga Toxin; details: Vero cells, Shiga toxin protein synthesis inhibition reporter; at 38.7 µM, hits give high values; note: 0% is about no effect

SMILES | inhibition
O=C(O)C(c1ccccc1)N1C(=O)/C(=C\c2ccc(-c3cccc(Cl)c3)o2)SC1=S (stereo unspecified) | -2.95%
CCOC(=O)N1CCN(S(=O)(=O)N2CCCC(C(=O)NCCCN3CCC(C)CC3)C2)CC1 (stereo unspecified) | -4.12%
Cc1ccc(NS(=O)(=O)c2cc3c(cc2C)NC(=O)CO3)cc1 | -3.52%
O=C1CCCCN1CCCC(=O)N1CCCC(Nc2ccc(F)cc2)C1 (stereo unspecified) | 7.4%
COCCn1c(SCC(=O)N2CCCCCC2)nc2c(c1=O)SCC2 | -16.9%
CC(C)(C)NS(=O)(=O)c1ccc(NC(=O)NC2CCCCC2)cc1 | 56.6%
Cc1nn(-c2ccccc2)c(Cl)c1/C=N/NC(=O)c1nn(C)cc1[N+](=O)[O-] | 31.8%
O=C(CN1CCN(c2ccccc2F)CC1)c1ccc2c(c1)OCO2 | 53% (active)
COc1ccc(CCNC(=O)C(=O)NCC2OCCN2S(=O)(=O)c2ccc(F)cc2)cc1OC (stereo unspecified) | 2.97%
C/C(=N\N(C)C)c1ccc(OCCOc2ccc([N+](=O)[O-])cc2)cc1 | 6.72%
CC(CN1CCC(n2nccc2NC(=O)C2CCCC2)CC1)c1ccccc1 (stereo unspecified) | -13%
Cc1cc(OC(C)C(=O)NC2CC(C)(C)NC(C)(C)C2)c2c(C)cc(=O)oc2c1 (stereo unspecified) | -4.82%
O=C(/C=C/c1ccc(Cl)cc1)Nc1ccc(S(=O)(=O)Nc2ncccn2)cc1 | 17%
Cc1ccc(Cc2nc(-c3cccc(C)c3)no2)cc1 | 48.1% (active)
CCc1cccc(CC)c1NC(=S)Nc1ccc2cn[nH]c2c1 | -6.34%
Brc1ccccc1C1N=C(c2ccccc2)NO1 (stereo unspecified) | 85.7% (active)
CN(C)S(=O)(=O)c1cccc(NC(=O)Cc2ccsc2)c1 | -2.02%
CN1CCN(c2ccc([N+](=O)[O-])c(Sc3nc4ccccc4[nH]3)c2)CC1 | -2.62%
COc1ccc(N2C(=O)C3C(C2=O)C(C(=O)c2ccccc2)N2CCCC32)cc1 (stereo unspecified) | 19.2%
O=C(COc1ccc(Cl)cc1)Nc1ccc2oc(=O)ccc2c1 | 6.26%
O=S(=O)(c1ccccc1)c1nc(-c2ccccc2)oc1NCCCN1CCOCC1 | -13.1%
COc1ccc2[nH]c(=O)c(C3c4cc(OC)c(OC)cc4CCN3C(=O)c3ccco3)cc2c1 (stereo unspecified) | -3.2%
O=C(Nc1ccccc1C(F)(F)F)c1cc(-c2ccc(O)cc2)on1 | 54.9% (active)
COc1cc(C(=O)NC(=S)NCc2ccco2)cc(OC)c1OC | -9.57%
CCCNC(=O)CCc1c(C)nc2c(c(C)nn2-c2ccc(C)cc2)c1C | -2.23%
CN(C)c1ccc(-n2cccc2/C=N/n2cnnc2)cc1 | 61% (active)

SMILES | inhibition
O=C(Nc1ccc(F)cc1)c1cccnc1N1CCOCC1 | 28.6%
COc1ccc(N2CCN(C(=O)C3CCN(C(=O)c4ccccc4Cl)CC3)CC2)cc1 | 26.7%
CCOC(=O)CC1COCCN1C(=O)c1cc(COc2ccc(F)c(F)c2)on1 (stereo unspecified) | 72.8% (active)
Cc1cc(=O)cc(C)n1-c1ccc(Cl)c(Cl)c1 | 14.3%
Cc1noc(C)c1C(=O)N1CCOCC1 | -7.37%
COc1ccc(CN2CCC(n3nccc3NC(=O)CCCc3ccccc3)CC2)cc1C | -2.11%
O=[N+]([O-])c1cc(Br)c(O)c(/C=N/Nc2nc3ccccc3s2)c1 | 30.3%
Clc1ccc(Cc2nnc(-c3cccs3)o2)cc1 | 12.1%
CC(Cc1cccs1)N(Cc1ccc(Cl)cc1)C(=O)c1ccncc1 (stereo unspecified) | -3.64%
CC(=O)c1ccc(NC(=S)NC(=O)CC(C)C)cc1 | 26.8% (active)
C/C(N)=C(/C#N)C(=O)COC(=O)c1cc(-c2ccc(C)cc2)nc2ccccc12 | 53.2% (active)
Cc1ccc(-n2nc3cc(Cl)c(NC(=O)c4ccco4)cc3n2)cc1 | 75.3% (active)
CCOc1ccc(NC(=O)CCCCCN2C(=O)[C@@H]3Cc4ccccc4CN3C2=O)cc1 | 3.39%
Cc1ccc(NC(=S)NCc2ccccc2Cl)c(C)c1 | -19.8%
COCCCNC(=O)c1ccc2c(c1)ncn2-c1ccccc1OC | 41.9%
O=C(NCCCc1ccccc1)c1cc(COc2c(F)cccc2F)on1 | 78.1% (active)
CC(=O)N1C(=O)C2(Nc3ccccc3N2)c2ccccc21 | -7.58%
Oc1ccccc1CN1CCN(C(c2ccccc2)c2ccccc2)CC1 | -6.21%
COc1ccc(C2NC(=O)c3ccccc3N2)cc1 (stereo unspecified) | 62.6% (active)
C1=C(CCNc2ncnc3c2cnn3-c2ccccc2)CCCC1 | 190% (active)
COc1ccc(C(=O)NCc2nnc(SCCOc3ccccc3)n2C)cc1 | -8.47%
C/C(=N\NC(=O)C1(C)CC1(Br)Br)c1ccc(C)cc1C (stereo unspecified) | -7.42%
Cc1nc2ccccc2c2oc(C(=O)NCC3CCCO3)cc12 (stereo unspecified) | -16%
COc1cc(OC)cc(-c2nnc(SCC(=O)Nc3ccc(C(=O)O)cc3)s2)c1 | -9.81%
CC(C)c1ccc(NC(=O)NC2CCCCC2)cc1 | 107% (active)
O=C(Cn1ncc2c3ccccc3n(Cc3ccccc3)c2c1=O)NCc1ccccn1 | 16.1%

SMILES | inhibition
COc1ccccc1C1/C(=C(/O)c2ccc(OC(C)C)cc2)C(=O)C(=O)N1c1cc(C)on1 (stereo unspecified) | -22.9%
COc1ccc(C(=O)NC(C)CCc2ccccc2)c(OC)c1 (stereo unspecified) | 22.2%
Cn1c(=O)c2c(nc(NCCc3ccccc3)n2Cc2ccccc2)n(C)c1=O | -11.5%
CS(=O)(=O)c1ccccc1C(=O)Nc1ccc2sccc2c1 | -5.25%
Cc1csc(NC(=O)CSc2nc(=O)cc(N)n2-c2ccc(F)cc2)n1 | -2.89%
Cc1ccc(C(=O)Nc2ccc3c(c2)OCO3)cc1S(=O)(=O)N1CCCCC1 | 43.9%
C=CCN1C(=O)C2(OCCCO2)c2cccc(Cl)c21 | -3.46%
COc1ccc(CC(=O)Nc2c(C(N)=O)oc3ccccc23)cc1 | 9.35%
O=C(Cn1c[n+](CC(=O)c2ccc([N+](=O)[O-])cc2)cn1)c1ccc([N+](=O)[O-])cc1 | -3.01% and 31.4%
O=C(Nc1cccc(OC(=O)N2CCCCC2)c1)N1CCOCC1 | -5.26%
O=C(c1ccccc1)c1ccc(OCC(O)CN2CCCC2)cc1 (stereo unspecified) | 2.19%
COc1ccc(C(CC(=O)c2ccccc2)S(=O)(=O)c2ccccc2)cc1 (stereo unspecified) | 26.9% (active)
Cc1ccc(SCCC(=O)Nc2cc(C)on2)cc1 | -4.4%
Cc1ccccc1N1CCN(C2CCCN(C(=O)c3cn4c(C)cccc4n3)C2)CC1 (stereo unspecified) | -3.16%
CCn1c(SCC(=O)Nc2ccc3c(c2)OCCO3)nnc1C(C)C | 23.4%
COc1ccc(CNS(=O)(=O)c2ccc(-c3cnc(C4CC4)o3)cc2)cc1 | -4.74%
COC(=O)c1ccc(NC(=O)CSc2nncc3ccc(OC)c(OC)c23)cc1 | -11.5%
c1csc(-c2nc(-c3ccncc3)no2)c1 | 58.2% (active)
COc1ccc(-c2cc(C(=O)N(C)Cc3ccccc3)c3ccccc3n2)cc1 | -2.41%
O=C(/C=C/c1cccs1)c1cc(Cl)ccc1OC(=O)N1CCOCC1 | 18.1%
O=C(Nc1ccn(Cc2ccccc2)n1)c1n[nH]c([N+](=O)[O-])c1Cl | 16.1%
O=C(c1cccs1)N1CCN(C(=O)N2CCOCC2)CC1 | -6.78%
Nc1nnc2c(C(F)(F)F)nc3ccccc3n12 | -8.69%
CC(=O)Nc1ccc(-c2nc3ccccc3o2)cc1 | 54.7% (active)
CSc1ncccc1C(=O)OCc1ccc(Br)cc1 | 42% (active)
Cc1ccc(C)c(S(=O)(=O)N2CCN(C(=O)Nc3ccccc3)CC2)c1 | 17.4%

SMILES | inhibition
Cc1cccc(C)c1OCCN1CCOCC1 | 1.56%
CC(C(=O)NC1CCS(=O)(=O)C1)N1C(=O)/C(=C/c2ccc(Cl)cc2)SC1=S (stereo unspecified) | -2.44%
CN(Cc1ccccc1)C(=O)C1CCCN(c2ncnc3c2nc2n3CCCCC2)C1 (stereo unspecified) | 21.9%
CCOc1ccc(NC(=O)Nc2cc(C)ccc2OC)cc1 | 29.4% (active)
CCn1nccc1C(=O)Nc1ccc(S(=O)(=O)NC23CC4CC(CC(C4)C2)C3)cc1 | -9.86%
O=C(Cn1cc(C(=O)c2cccs2)c2ccccc21)NCc1cccs1 | 16.3% (active)
O=C(Nc1ccc(S(=O)(=O)N2CCCCC2)cc1)C1CC(=O)N(c2ccc(F)cc2)C1 (stereo unspecified) | 29.9%
O=C(COC(=O)c1ccc(Oc2ccccc2)cc1)Nc1nnc(-c2ccccc2)o1 | 6.93%
Cc1cccc(NC(=O)c2ccc(OCC(=O)NCc3ccccc3)cc2)c1C | -9.42%
CN1CCN(S(=O)(=O)c2cccc(C(=O)O)c2)CC1 | 24%
Oc1ccc2ccccc2c1N=Nc1nccs1 | 13.9%
CCCC(=O)Nc1ccc(Cl)c(NC(=O)c2ccc(Br)o2)c1 | -13.8%
Nc1nonc1-c1noc(-c2ccc(Br)o2)n1 | 24.2%
O=C(Cn1cnc2c(cnn2-c2ccccc2)c1=O)NCc1ccccc1 | 31.9%
O=C(CN1CCCCCC1)Nc1ccc(S(=O)(=O)N2CCCCC2)cc1 | -3.01%
COc1ccc(OC)c(-c2csc(-c3cccs3)n2)c1 | 45.3% (active)
COc1ccccc1NC(=O)Nc1nnc(Cc2ccc(F)cc2)s1 | 22.5%
COc1cc(C2C(C(=O)c3ccco3)=C(O)C(=O)N2c2cc(C)on2)ccc1OCc1ccccc1 (stereo unspecified) | -4.72%
Cc1cc(/C=N/n2cnnc2)c(C)n1-c1cccc(C(=O)O)c1 | 26.3%
COc1ccc(CNC(=O)C(c2ccc(O)cc2)N(Cc2ccco2)C(=O)c2snc(C(N)=O)c2N)cc1 (stereo unspecified) | -11.7%
Cc1cc(C)c(NC(=O)CN2CCCCCC2)c(C)c1 | 83.4% (active)
CCN(CC)c1ccc2cc(C(N)=O)/c(=N\NC(=O)c3ccncc3)oc2c1 | 24.7%
O=C(NCCS(=O)(=O)c1ccc(Br)cc1)c1ccccc1Cl | -1.37%

From PubChem BioAssay AID2315 (National Center for Advancing Translational Sciences (NCATS), 2010)
